# In PubChem BioAssay (Tox21):
# Results filed as inconclusive are left out. Activity calls are given as the source filed them. The call rests on the fitted dose curve; in most records, active means well fitted activation curve with a large enough effect; inconclusive means small, poorly fitted or top-dose-only effect; inactive means flat fitted curve, though single readings scatter.
# Assay: qHTS assay to identify small molecule phospholipidosis (PLD) inducers (AID 1259344)
# Conditions: HepG2 phospholipidosis, LipidTOX Red imaging, 24 h; series mostly up to 38.3 µM; PLD induction: at the top concentration
# How it was run: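 Read-out is LipidTOX Red fluorescence (ex 595/em 615) imaged in HepG2 cells after 24 h compound exposure at 37 C, with Hoechst nuclear counterstain (ex 352/em 461) allowing per-cell normalisation.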
# On the % scale 0 is the no-effect control and ±100 the full control effect.
Structure (SMILES),PLD induction,Potency
CC[C@@H](C)[C@H](N)C(=O)O,-0.598% (inactive),–
C/C(=C\C(=O)OCCCCCCCCC(=O)O)C[C@@H]1OC[C@H](C[C@@H]2O[C@H]2[C@@H](C)[C@H](C)O)[C@@H](O)[C@H]1O,-0.0634% (inactive),–
CC1(C)S[C@@H]2[C@H](N3C(=O)C(c4ccccc4)NC3(C)C)C(=O)N2[C@H]1C(=O)O (some centres not stated),2.57% (inactive),–
C=C1[C@@H]2CC[C@@H](C2)C1(C)C,2.78% (inactive),–
O=C(O)c1cc2cc(Cc3cccnc3)ccc2o1,0.373% (inactive),–
C[C@]12O[C@H](C[C@]1(O)CO)n1c3ccccc3c3c4c(c5c6ccccc6n2c5c31)CNC4=O,-1.86% (inactive),–
CCOC(=O)[C@H](CCc1ccccc1)N[C@@H](C)C(=O)N1[C@H](C(=O)O)C[C@H]2CCCC[C@@H]21,–,inactive
CC(C)=CCC/C(C)=C/CC/C(C)=C/CC/C=C(\C)CC/C=C(\C)CCC=C(C)C,–,inactive
C[C@@H]1C(=O)NC2=Nc3cccc(Cl)c3CN21,0.0716% (inactive),–
CCc1cn([C@H]2C[C@H](O)[C@@H](CO)O2)c(=O)[nH]c1=O,-0.499% (inactive),–
CCC[C@@H]1C[C@@H](C(=O)N[C@@H]([C@H]2O[C@H](SC)[C@H](OP(=O)(O)O)[C@@H](O)[C@H]2O)[C@H](C)Cl)N(C)C1,–,inactive
CC(C)OC(=O)Nc1ccc2nc(-c3cscn3)[nH]c2c1,1.3% (inactive),–
CC(=O)Nc1ccc(OC(C)=O)cc1,-0.15% (inactive),–
CC(=O)O[C@H]1C[C@@H]2CC[C@@H]3[C@H](CC[C@@]4(C)[C@H]3C[C@H]([N+]3(C)CCCCC3)[C@@H]4OC(C)=O)[C@@]2(C)C[C@@H]1[N+]1(C)CCCCC1,-0.982% (inactive),–
COc1cc2c(cc1O)CCN[C@]21CS[C@@H]2c3c(OC(C)=O)c(C)c4c(c3[C@H](COC1=O)N1[C@@H]2[C@H]2c3c(cc(C)c(OC)c3O)C[C@@H]([C@@H]1O)N2C)OCO4,–,inactive
CSCC[C@H](NC(=O)[C@H](Cc1ccc(OS(=O)(=O)O)cc1)NC(=O)[C@@H](N)CC(=O)O)C(=O)NCC(=O)N[C@@H](Cc1c[nH]c2ccccc12)C(=O)N[C@@H](CCSC)C(=O)N[C@@H](CC(=O)O)C(=O)N[C@@H](Cc1ccccc1)C(N)=O,–,inactive
CC(C)=CCC/C(C)=C/CC/C(C)=C/CC/C(C)=C/CC1=C(C)C(=O)c2ccccc2C1=O,–,inactive
O=C(Cn1cnnn1)N[C@@H]1C(=O)N2C(C(=O)O)=C(CSc3nncs3)CS[C@H]12,–,inactive
CN(C)CCC(O)(c1ccccc1)c1ccccc1Cl (configuration not stated),4.15% (inactive),–

Structure (SMILES),PLD induction,Potency
O=P(O)(O)CP(=O)(O)O,1.14% (inactive),–
CCN(CC)CCOC[C@H]1O[C@@H](O)[C@H](OCCN(CC)CC)[C@@H](O)[C@@H]1O,-0.208% (inactive),–
Cc1ccc(C(C)(C)c2ccc(C)cc2)cc1,-0.975% (inactive),–
O=C(O)c1ccc(NC2OC[C@@H](O)[C@H](O)[C@H]2O)cc1 (some centres not stated),-0.158% (inactive),–
CN1C(C(=O)Nc2ccccn2)C(=O)c2sc(Cl)cc2S1(=O)=O (configuration not stated),-1.17% (inactive),–
CC1(C)S[C@@H]2[C@H](NC(=O)[C@@H](NC(=O)N3CCNC3=O)c3ccccc3)C(=O)N2[C@H]1C(=O)O,-1.33% [at 15.5 µM] (inactive),–
NCCO/C=C/[C@H](N)C(=O)O,1.88% (inactive),–
O=P(O)(O)C(O)(Cn1ccnc1)P(=O)(O)O,-1.58% (inactive),–
Oc1ccc(Cl)c2c1CCC2,-0.3% (inactive),–
CC[C@@]1([C@@H]2O[C@@H]([C@H]3O[C@@](O)(CO)[C@H](C)C[C@@H]3C)C[C@@H]2C)CC[C@H]([C@]2(C)CC[C@]3(C[C@H](O)[C@@H](C)[C@@H]([C@@H](C)[C@@H](OC)[C@H](C)C(=O)O)O3)O2)O1 (stereo in doubt),–,inactive
C[C@H](NCCc1ccc(O)cc1)[C@H](O)c1ccc(O)cc1,-0.415% (inactive),–
CC1(C)S[C@@H]2[C@H](NC(=O)[C@H](N)c3ccc(O)cc3)C(=O)N2[C@H]1C(=O)O,2.74% (inactive),–
CO[C@H]1C[C@H](O[C@H]2[C@H](C)[C@@H](O[C@@H]3O[C@H](C)C[C@H](N(C)C)[C@H]3O)[C@@H](C)C[C@]3(CO3)C(=O)[C@H](C)[C@@H](O)[C@@H](C)[C@@H](C)OC(=O)[C@@H]2C)O[C@@H](C)[C@@H]1O,0.285% [at 15.5 µM] (inactive),–
CO/N=C(\C(=O)N[C@@H]1C(=O)N2C(C(=O)[O-])=C(C[n+]3ccc(N)n3CCO)CS[C@H]12)c1csc(N)n1,0.43% (inactive),–
NC(=O)C1c2ccccc2CCc2ccccc21,-0.486% (inactive),–
c1ccc2c(c1)OCC(CN1CCCCC1)O2 (configuration not stated),-0.257% (inactive),–
NCCCC(=O)O,-1.08% (inactive),–
CCN(CC)C(=O)c1cccnc1,-0.138% (inactive),–
